Reference: the supplement of paper PMC10849652
The full data set covers some 7,900 targets. This sample favours those with a hit. About 0.6% of all pairs of compound and target were hits.

Legend:
Test in all cases: log2 fold change, soluble protein after heating vs DMSO (PISA); higher = thermal stabilisation; K562 cells, 10 uM, 30 min; active = over 0.2 and 3.5 SD of the protein, either way, in both replicates (recomputed)
[1] = compound: COC1=CC=C(C=C1)CN2C=CC3=C2C=C(C=C3)C(=O)NO
Procedure, shortened: (§1)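 K562 cells at 2×10^6 cells/mL were exposed to 10 μM compound for 30 min, then aliquots were heated for 3 min across 48°C-58°C, pooled, and extracted in PBS containing 0.5% NP-40 at 4°C. The supernatant after 21,000xg for 90 min was taken as soluble protein and measured by TMTpro 16plex LC-MS/MS with channel sums equalised. Thermal stability is reported relative to control samples, with values from duplicates. Fold changes are given on a log2 scale.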

filanesib = compound: CON(C)C(=O)N1N=C(c2cc(F)ccc2F)S[C@@]1(CCCN)c1ccccc1 [filanesib]
Procedure, shortened: as §1

zotarolimus = compound: CO[C@H]1C[C@@H]2CC[C@@H](C)[C@@](O)(O2)C(=O)C(=O)N2CCCC[C@H]2C(=O)O[C@H]([C@H](C)C[C@@H]2CC[C@H](n3cnnn3)[C@H](OC)C2)CC(=O)[C@H](C)/C=C(\C)[C@@H](O)[C@@H](OC)C(=O)[C@H](C)C[C@H](C)/C=C/C=C/C=C/1C [zotarolimus]
Procedure, shortened: as §1

idasanutlin = compound: COc1cc(C(=O)O)ccc1NC(=O)[C@@H]1N[C@@H](CC(C)(C)C)[C@](C#N)(c2ccc(Cl)cc2F)[C@H]1c1cccc(Cl)c1F [idasanutlin]
Procedure, shortened: as §1

alisertib = compound: COc1cc(Nc2ncc3c(n2)-c2ccc(Cl)cc2C(c2c(F)cccc2OC)=NC3)ccc1C(=O)O [alisertib]
Procedure, shortened: as §1

[2] = compound: COc1cc2nc(-c3cc(F)ccc3O)nc(N[C@@H]3CNC[C@H]3C(C)(C)O)c2cc1OC
Procedure, shortened: as §1

gefitinib = compound: COc1cc2ncnc(Nc3ccc(F)c(Cl)c3)c2cc1OCCCN1CCOCC1 [gefitinib]
Procedure, shortened: as §1

[3] = compound: COc1cccc2cc(-c3nc([C@H]4CC[C@H](C(=O)O)CC4)n4ncnc(N)c34)[nH]c12
Procedure, shortened: as §1

lapatinib = compound: CS(=O)(=O)CCNCc1ccc(-c2ccc3ncnc(Nc4ccc(OCc5cccc(F)c5)c(Cl)c4)c3c2)o1 [lapatinib]
Procedure, shortened: as §1

pictilisib = compound: CS(=O)(=O)N1CCN(Cc2cc3nc(-c4cccc5[nH]ncc45)nc(N4CCOCC4)c3s2)CC1 [pictilisib]
Procedure, shortened: as §1

[4] = compound: CS(=O)(=O)c1ccc(-c2cnc(N)c(C(=O)Nc3ccccc3)n2)cc1
Procedure, shortened: as §1

crizotinib = compound: C[C@@H](Oc1cc(-c2cnn(C3CCNCC3)c2)cnc1N)c1c(Cl)ccc(F)c1Cl [crizotinib]
Procedure, shortened: as §1

[5] = compound: C[C@@H]1COCCN1C2=NC(=NC(=C2)C3(CC3)S(=O)(=O)C)C4=C5C=CNC5=CC=C4
Procedure, shortened: as §1

[6] = compound: C[C@H](C1=CC=C(C=C1)C(=O)NC2=C3C=CNC3=NC=C2)N
Procedure, shortened: as §1

duvelisib = compound: C[C@H](Nc1ncnc2nc[nH]c12)c1cc2cccc(Cl)c2c(=O)n1-c1ccccc1 [duvelisib]
Procedure, shortened: as §1

gandotinib = compound: Cc1cc(Nc2cc(CN3CCOCC3)c3nc(C)c(Cc4ccc(Cl)cc4F)n3n2)n[nH]1 [gandotinib]
Procedure, shortened: as §1

tozasertib = compound: Cc1cc(Nc2cc(N3CCN(C)CC3)nc(Sc3ccc(NC(=O)C4CC4)cc3)n2)n[nH]1 [tozasertib]
Procedure, shortened: as §1

[7] = compound: Cc1cc(SCc2sc(-c3ccc(C(F)(F)F)cc3)nc2C)ccc1OCC(=O)O
Procedure, shortened: as §1

doramapimod = compound: Cc1ccc(-n2nc(C(C)(C)C)cc2NC(=O)Nc2ccc(OCCN3CCOCC3)c3ccccc23)cc1 [doramapimod]
Procedure, shortened: as §1

ispinesib = compound: Cc1ccc(C(=O)N(CCCN)[C@@H](c2nc3cc(Cl)ccc3c(=O)n2Cc2ccccc2)C(C)C)cc1 [ispinesib]
Procedure, shortened: as §1

Measured: log2 fold change

GPKOW (UniProt Q92917)
Chain of UniProt Q92917 (Q92917 whole entry, looked up): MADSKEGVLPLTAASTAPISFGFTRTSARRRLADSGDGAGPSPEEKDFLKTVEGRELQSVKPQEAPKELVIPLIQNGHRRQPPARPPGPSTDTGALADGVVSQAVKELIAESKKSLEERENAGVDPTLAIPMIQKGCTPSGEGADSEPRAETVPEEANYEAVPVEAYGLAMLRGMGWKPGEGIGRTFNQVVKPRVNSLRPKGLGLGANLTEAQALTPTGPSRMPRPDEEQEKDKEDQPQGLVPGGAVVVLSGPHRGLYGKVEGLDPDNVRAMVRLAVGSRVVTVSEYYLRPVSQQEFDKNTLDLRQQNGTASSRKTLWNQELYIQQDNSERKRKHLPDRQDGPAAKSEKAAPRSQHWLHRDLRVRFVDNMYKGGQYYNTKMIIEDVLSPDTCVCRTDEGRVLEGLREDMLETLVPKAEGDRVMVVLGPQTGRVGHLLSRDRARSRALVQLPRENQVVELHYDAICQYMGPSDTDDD
inactive: [1] -0.055 | filanesib -0.118 | zotarolimus 0.024 | idasanutlin -0.06 | alisertib 0.039 | [2] -0.021 | gefitinib 0.047 | [3] 0.11 | lapatinib -0.005 | pictilisib -0.037 | [4] 0.004 | crizotinib -0.147 | [5] 0.104 | [6] -0.004 | duvelisib 0.087 | gandotinib -0.094 | tozasertib -0.121 | [7] 0.195 | doramapimod -0.03 | ispinesib -0.013

GYG1 (UniProt P46976)
Chain of UniProt P46976 (P46976 whole entry, looked up): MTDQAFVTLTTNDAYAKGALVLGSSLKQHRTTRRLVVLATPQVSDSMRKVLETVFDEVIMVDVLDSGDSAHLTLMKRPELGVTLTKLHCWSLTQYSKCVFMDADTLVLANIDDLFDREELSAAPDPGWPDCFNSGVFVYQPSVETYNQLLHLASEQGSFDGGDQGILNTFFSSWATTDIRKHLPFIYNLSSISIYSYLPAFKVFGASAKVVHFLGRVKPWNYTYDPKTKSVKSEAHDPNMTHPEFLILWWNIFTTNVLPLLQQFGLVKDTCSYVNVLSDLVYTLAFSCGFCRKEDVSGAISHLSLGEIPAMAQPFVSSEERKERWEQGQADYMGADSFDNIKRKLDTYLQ
active: pictilisib 0.376
inactive: [1] 0.08 | filanesib 0.124 | zotarolimus 0.036 | idasanutlin 0.15 | alisertib -0.133 | [2] -0.163 | gefitinib -0.028 | [3] -0.195 | lapatinib 0.051 | [4] -0.223 | crizotinib -0.037 | [5] -0.15 | [6] 0.018 | duvelisib -0.057 | gandotinib -0.12 | tozasertib 0.072 | [7] 0.09 | doramapimod 0.072 | ispinesib -0.12

GTF3A (UniProt Q92664)
inactive: [1] 0.092 | filanesib -0.138 | zotarolimus 0.067 | idasanutlin -0.018 | alisertib 0.014 | [2] -0.225 | gefitinib -0.139 | [3] -0.006 | lapatinib 0.099 | pictilisib -0.042 | [4] -0.002 | crizotinib -0.145 | [5] 0.015 | [6] 0.078 | duvelisib 0.019 | gandotinib 0.023 | tozasertib -0.025 | [7] 0.023 | doramapimod -0.001

HEXA (UniProt P06865)
Chain of UniProt P06865 (P06865 whole entry, looked up): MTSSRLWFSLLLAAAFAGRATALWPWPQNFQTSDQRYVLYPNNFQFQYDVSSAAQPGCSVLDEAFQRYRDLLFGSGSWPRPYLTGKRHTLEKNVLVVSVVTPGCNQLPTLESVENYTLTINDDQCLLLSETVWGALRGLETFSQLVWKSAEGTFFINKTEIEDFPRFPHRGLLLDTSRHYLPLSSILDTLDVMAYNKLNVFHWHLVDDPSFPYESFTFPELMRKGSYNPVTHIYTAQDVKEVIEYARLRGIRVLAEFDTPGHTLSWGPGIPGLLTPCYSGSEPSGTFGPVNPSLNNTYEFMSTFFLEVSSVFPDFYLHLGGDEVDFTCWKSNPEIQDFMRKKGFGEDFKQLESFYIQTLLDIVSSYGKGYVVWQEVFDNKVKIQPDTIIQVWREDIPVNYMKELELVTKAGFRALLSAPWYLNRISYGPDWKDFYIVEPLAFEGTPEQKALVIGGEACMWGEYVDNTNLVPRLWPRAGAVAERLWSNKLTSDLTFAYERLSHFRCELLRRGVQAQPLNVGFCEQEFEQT
inactive: [1] 0.028 | filanesib -0.066 | zotarolimus -0.015 | idasanutlin -0.012 | alisertib -0.095 | [2] 0.01 | gefitinib -0.005 | [3] 0.035 | lapatinib 0 | pictilisib 0.03 | [4] 0.016 | [5] 0.02 | [6] -0.015 | duvelisib 0.049 | gandotinib 0.015 | tozasertib 0.002 | [7] -0.02 | doramapimod -0.016 | ispinesib -0.124
active: crizotinib -0.785

GALC (UniProt P54803)
Chain of UniProt P54803 (P54803 whole entry, looked up): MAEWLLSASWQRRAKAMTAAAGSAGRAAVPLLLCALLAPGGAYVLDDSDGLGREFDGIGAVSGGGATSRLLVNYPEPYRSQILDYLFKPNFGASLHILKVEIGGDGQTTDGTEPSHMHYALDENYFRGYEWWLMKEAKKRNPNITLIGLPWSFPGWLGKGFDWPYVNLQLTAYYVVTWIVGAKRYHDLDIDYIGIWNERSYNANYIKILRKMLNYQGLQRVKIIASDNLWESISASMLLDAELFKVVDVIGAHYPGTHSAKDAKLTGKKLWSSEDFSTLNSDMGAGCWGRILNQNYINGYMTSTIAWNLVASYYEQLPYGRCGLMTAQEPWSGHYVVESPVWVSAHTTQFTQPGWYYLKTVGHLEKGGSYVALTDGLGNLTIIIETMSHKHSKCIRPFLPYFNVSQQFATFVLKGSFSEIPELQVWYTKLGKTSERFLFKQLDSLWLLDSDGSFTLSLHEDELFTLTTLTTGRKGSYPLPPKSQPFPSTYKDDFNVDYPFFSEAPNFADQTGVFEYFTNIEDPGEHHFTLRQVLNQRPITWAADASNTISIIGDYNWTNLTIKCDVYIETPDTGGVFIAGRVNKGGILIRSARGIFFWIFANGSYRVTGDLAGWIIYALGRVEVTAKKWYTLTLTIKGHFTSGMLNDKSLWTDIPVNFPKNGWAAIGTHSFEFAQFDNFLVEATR
inactive: [1] 0.007 | filanesib -0.017 | zotarolimus -0.071 | idasanutlin -0.121 | alisertib 0.049 | [2] 0.099 | gefitinib -0.014 | [3] 0.066 | lapatinib 0.042 | pictilisib 0.159 | [4] 0.03 | crizotinib -0.023 | [5] 0.03 | [6] -0.012 | duvelisib -0.049 | gandotinib 0.008 | tozasertib 0.033 | [7] 0 | doramapimod -0.01 | ispinesib -0.135

GTF2A2 (UniProt P52657)
Chain of UniProt P52657 (P52657 whole entry, looked up): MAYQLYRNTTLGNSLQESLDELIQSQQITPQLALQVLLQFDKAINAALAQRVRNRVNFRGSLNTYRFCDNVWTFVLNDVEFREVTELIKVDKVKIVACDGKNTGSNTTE
inactive: [1] -0.067 | filanesib -0.043 | zotarolimus -0.006 | idasanutlin -0.036 | alisertib 0.018 | [2] 0.044 | gefitinib -0.028 | [3] 0.032 | lapatinib -0.042 | pictilisib 0.041 | [4] 0.022 | crizotinib 0.11 | [5] 0.102 | [6] 0.015 | duvelisib 0.067 | gandotinib -0.005 | tozasertib 0.031 | [7] -0.076 | doramapimod -0.034 | ispinesib 0.023

GMEB2 (UniProt Q9UKD1)
Chain of UniProt Q9UKD1 (Q9UKD1 whole entry, looked up): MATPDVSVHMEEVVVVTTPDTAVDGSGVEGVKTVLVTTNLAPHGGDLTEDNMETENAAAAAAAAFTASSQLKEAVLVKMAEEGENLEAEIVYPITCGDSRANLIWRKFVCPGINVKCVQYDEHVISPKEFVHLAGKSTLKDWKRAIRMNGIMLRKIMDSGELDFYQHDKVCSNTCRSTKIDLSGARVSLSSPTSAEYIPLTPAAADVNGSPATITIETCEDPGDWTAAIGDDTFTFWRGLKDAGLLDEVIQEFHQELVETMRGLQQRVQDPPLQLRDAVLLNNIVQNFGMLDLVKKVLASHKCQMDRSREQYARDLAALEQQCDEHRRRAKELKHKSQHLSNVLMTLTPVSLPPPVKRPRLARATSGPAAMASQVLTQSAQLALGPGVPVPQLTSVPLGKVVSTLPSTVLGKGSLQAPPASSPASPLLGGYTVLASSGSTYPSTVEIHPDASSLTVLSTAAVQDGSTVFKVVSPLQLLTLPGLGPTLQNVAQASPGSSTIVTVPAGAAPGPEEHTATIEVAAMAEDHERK
inactive: [1] -0.027 | filanesib 0.04 | zotarolimus 0.03 | idasanutlin 0.073 | alisertib -0.009 | [2] 0.053 | gefitinib 0.038 | [3] 0.027 | lapatinib -0.022 | pictilisib 0.101 | [4] -0.012 | crizotinib 0.041 | [5] -0.063 | [6] -0.09 | duvelisib -0.028 | gandotinib -0.001 | tozasertib 0.051 | [7] 0.009 | doramapimod 0.053 | ispinesib 0.071

HHEX (UniProt Q03014)
Chain of UniProt Q03014 (Q03014 whole entry, looked up): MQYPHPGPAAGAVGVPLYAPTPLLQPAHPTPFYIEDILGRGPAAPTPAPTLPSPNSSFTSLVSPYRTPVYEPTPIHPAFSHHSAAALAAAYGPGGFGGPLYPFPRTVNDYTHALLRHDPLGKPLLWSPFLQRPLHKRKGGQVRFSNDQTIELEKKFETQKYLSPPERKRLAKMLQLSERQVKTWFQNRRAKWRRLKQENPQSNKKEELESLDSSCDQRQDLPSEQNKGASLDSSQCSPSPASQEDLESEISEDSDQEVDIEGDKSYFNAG
inactive: [1] 0.178 | filanesib -0.007 | zotarolimus -0.102 | idasanutlin 0.035 | alisertib 0.002 | [2] -0.04 | gefitinib -0.016 | [3] 0.053 | lapatinib -0.004 | pictilisib -0.012 | [4] -0.014 | crizotinib -0.027 | [5] -0.104 | [6] 0.49 | duvelisib -0.072 | gandotinib -0.042 | tozasertib -0.019 | [7] 0.021 | doramapimod 0.05 | ispinesib -0.128

HECTD1 (UniProt Q9ULT8)
inactive: [1] -0.039 | filanesib 0.091 | zotarolimus 0.023 | idasanutlin 0.047 | alisertib 0.087 | [2] -0.04 | gefitinib -0.016 | [3] -0.132 | lapatinib 0.096 | pictilisib 0.02 | [4] -0.034 | crizotinib 0.084 | [5] 0.129 | [6] 0.072 | duvelisib -0.091 | gandotinib -0.062 | tozasertib 0.002 | [7] 0.06 | doramapimod -0.062 | ispinesib -0.126

GTF3C5 isoform 3 (UniProt Q9Y5Q8)
Chain of UniProt Q9Y5Q8 (Q9Y5Q8 whole entry, looked up): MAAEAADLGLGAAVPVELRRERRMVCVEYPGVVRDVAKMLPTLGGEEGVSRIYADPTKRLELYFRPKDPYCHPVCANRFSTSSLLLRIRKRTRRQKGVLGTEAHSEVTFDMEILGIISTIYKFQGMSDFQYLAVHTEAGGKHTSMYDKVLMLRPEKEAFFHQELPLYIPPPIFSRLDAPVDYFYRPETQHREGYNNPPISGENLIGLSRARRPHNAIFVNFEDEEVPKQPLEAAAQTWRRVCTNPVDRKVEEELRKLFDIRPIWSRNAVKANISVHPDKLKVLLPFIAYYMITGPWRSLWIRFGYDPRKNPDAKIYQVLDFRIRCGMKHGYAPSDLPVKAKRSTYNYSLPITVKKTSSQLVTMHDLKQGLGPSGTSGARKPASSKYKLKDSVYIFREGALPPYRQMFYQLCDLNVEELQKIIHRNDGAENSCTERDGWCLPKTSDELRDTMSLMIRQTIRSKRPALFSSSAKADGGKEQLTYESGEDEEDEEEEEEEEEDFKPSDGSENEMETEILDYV
inactive: [1] -0.115 | filanesib -0.039 | zotarolimus 0.116 | idasanutlin -0.068 | alisertib 0.064 | [2] 0.024 | gefitinib -0.003 | [3] -0.034 | lapatinib 0.13 | pictilisib -0.148 | [4] 0.01 | crizotinib 0.17 | [5] 0.016 | [6] 0.158 | duvelisib -0.106 | gandotinib 0.043 | tozasertib 0.063 | [7] 0.034 | doramapimod 0.095 | ispinesib -0.248

IDH3A (UniProt P50213)
Chain of UniProt P50213 (P50213 whole entry, looked up): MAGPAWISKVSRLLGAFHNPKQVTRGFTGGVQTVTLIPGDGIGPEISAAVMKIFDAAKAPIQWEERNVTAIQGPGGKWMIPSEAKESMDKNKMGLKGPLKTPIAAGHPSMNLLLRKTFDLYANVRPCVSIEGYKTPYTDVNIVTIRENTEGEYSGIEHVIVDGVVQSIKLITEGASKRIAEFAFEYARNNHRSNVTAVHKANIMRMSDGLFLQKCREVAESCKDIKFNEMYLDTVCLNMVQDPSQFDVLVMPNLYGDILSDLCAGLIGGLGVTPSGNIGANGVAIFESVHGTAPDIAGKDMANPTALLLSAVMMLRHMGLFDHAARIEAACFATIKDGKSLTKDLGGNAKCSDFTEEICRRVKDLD
inactive: [1] 0 | filanesib -0.067 | zotarolimus 0.007 | idasanutlin -0.074 | alisertib -0.063 | [2] -0.009 | gefitinib 0.039 | [3] 0.022 | lapatinib 0.017 | pictilisib -0.021 | [4] 0.023 | crizotinib 0.006 | [5] 0.07 | [6] -0.046 | duvelisib 0.063 | gandotinib -0.037 | tozasertib -0.029 | [7] 0.022 | doramapimod -0.024 | ispinesib 0.013

GYS1 (UniProt P13807)
Chain of UniProt P13807 (P13807 whole entry, looked up): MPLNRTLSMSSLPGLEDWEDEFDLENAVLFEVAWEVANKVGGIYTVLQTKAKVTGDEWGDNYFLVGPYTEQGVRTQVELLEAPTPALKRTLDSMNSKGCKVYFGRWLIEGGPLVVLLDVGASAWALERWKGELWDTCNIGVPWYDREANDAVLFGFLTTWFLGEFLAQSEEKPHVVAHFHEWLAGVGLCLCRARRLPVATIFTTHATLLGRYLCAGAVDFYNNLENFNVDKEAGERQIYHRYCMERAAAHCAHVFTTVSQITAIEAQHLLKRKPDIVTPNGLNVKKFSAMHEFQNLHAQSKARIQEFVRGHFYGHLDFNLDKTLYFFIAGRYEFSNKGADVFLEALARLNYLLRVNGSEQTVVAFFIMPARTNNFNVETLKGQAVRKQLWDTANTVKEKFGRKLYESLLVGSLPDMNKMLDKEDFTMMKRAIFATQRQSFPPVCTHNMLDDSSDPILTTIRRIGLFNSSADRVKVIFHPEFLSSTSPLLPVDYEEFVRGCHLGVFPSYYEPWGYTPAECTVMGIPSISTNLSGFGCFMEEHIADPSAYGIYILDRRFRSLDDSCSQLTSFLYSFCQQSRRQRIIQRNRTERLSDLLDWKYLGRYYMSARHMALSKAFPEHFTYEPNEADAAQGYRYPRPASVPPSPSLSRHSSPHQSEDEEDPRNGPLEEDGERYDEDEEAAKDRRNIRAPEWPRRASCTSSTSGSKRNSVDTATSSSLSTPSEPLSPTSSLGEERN
inactive: [1] -0.045 | filanesib 0.045 | zotarolimus 0.124 | idasanutlin 0.462 | alisertib -0.026 | [2] -0.109 | gefitinib -0.006 | [3] -0.165 | lapatinib 0.013 | pictilisib 0.219 | [4] 0.017 | crizotinib -0.097 | [5] -0.187 | [6] 0.311 | duvelisib -0.147 | gandotinib -0.015 | tozasertib -0.079 | [7] 0.184 | doramapimod 0.271 | ispinesib -0.231

GCC2 (UniProt Q8IWJ2)
inactive: [1] -0.037 | filanesib 0.137 | zotarolimus 0.074 | idasanutlin 0.065 | alisertib -0.046 | [2] -0.037 | gefitinib 0.024 | [3] -0.11 | lapatinib 0.056 | pictilisib 0.014 | [4] 0.04 | crizotinib -0.01 | [5] -0.104 | [6] 0.246 | duvelisib -0.007 | gandotinib 0.081 | tozasertib 0.113 | [7] 0.048 | doramapimod 0.136 | ispinesib -0.173

HP1BP3 (UniProt Q5SSJ5)
inactive: [1] 0.041 | filanesib 0.145 | zotarolimus -0.003 | idasanutlin 0.095 | alisertib -0.069 | [2] -0.053 | gefitinib 0.154 | [3] -0.024 | lapatinib 0.044 | pictilisib 0.04 | [4] 0.002 | crizotinib -0.121 | [5] -0.013 | [6] 0.163 | duvelisib -0.097 | gandotinib 0.039 | tozasertib -0.011 | [7] 0.121 | doramapimod 0.035 | ispinesib -0.079

FARS2 (UniProt O95363)
inactive: [1] -0.171 | filanesib -0.122 | zotarolimus -0.049 | idasanutlin -0.076 | alisertib 0.137 | [2] 0.033 | gefitinib -0.114 | [3] 0.113 | lapatinib -0.061 | pictilisib 0.071 | [4] 0.004 | crizotinib -0.043 | [5] 0.088 | [6] 0.041 | duvelisib 0.073 | gandotinib -0.021 | tozasertib 0.045 | [7] 0.06 | doramapimod -0.023 | ispinesib -0.157

H2AZ1 (UniProt P0C0S5)
Chain of UniProt P0C0S5 (P0C0S5 whole entry, looked up): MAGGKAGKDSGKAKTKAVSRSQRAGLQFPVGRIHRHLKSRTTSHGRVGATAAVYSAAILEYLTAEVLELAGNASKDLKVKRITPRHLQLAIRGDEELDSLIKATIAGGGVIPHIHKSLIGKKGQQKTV
inactive: [1] 0.05 | filanesib 0.353 | zotarolimus -0.113 | idasanutlin 0.266 | alisertib 0.039 | [2] -0.046 | gefitinib 0.121 | [3] -0.161 | lapatinib 0 | pictilisib -0.09 | [4] -0.027 | crizotinib -0.062 | [5] -0.47 | [6] 0.345 | duvelisib -0.09 | gandotinib -0.006 | tozasertib -0.146 | [7] -0.084 | doramapimod 0.178 | ispinesib -0.147
